Morphology score and SARS-CoV-2 infection rate data for 10 molecules are collected here from the supplement of paper PMC13380429.

For assay [1], the system named is Vero E6 infected with SARS-CoV-2. Description: morphology score (similarity to uninfected cells); higher = more like uninfected cells. The conditions noted are these: 24 h.
Assay [2] shares this test system. Description: SARS-CoV-2 infection rate relative to infected DMSO; higher = more infection, active = 60 or less. The conditions noted are these: 24 h.

Molecules are shown by their SMILES.

For the molecule `Cc1cc(CC(C)CC(C)(C)C)n(O)c(=O)c1` (stereo not given) [piroctone-olamine] (10 µM), the morphology score in assay [1] came to 0.406. In addition, the SARS-CoV-2 infection rate in assay [2] is 88% (inactive).
The like results for `c1ccc2sc(SN3CCOCC3)nc2c1` [N-oxydiethylenebenzothiazole-2-sulfenamide] (10 µM) were, in that order, -0.00631 and 104% (inactive).
With `CN1CCc2cc(Cl)c(O)cc2[C@@H](c2ccccc2)C1` (10 µM), in assay [1], the morphology score came out at 0.0172. The SARS-CoV-2 infection rate in assay [2] was 108% (inactive).
The like results for `C[C@@]12CC[C@@H]3[C@@](CC[C@H]4[C@@]3(C)CCC[C@@]4(C)C(=O)O)(CC1=O)C2` [isosteviol] (10 µM) were, in that order, 0.144 and 100% (inactive).
Regarding `CCCCCCCCCCCCCCCC(=O)OC[C@H](O)[C@H]1OC(=O)C(O)=C1O` [L-ascorbyl-6-palmitate] (10 µM), in assay [1], the morphology score was -0.0423. Further, the SARS-CoV-2 infection rate in assay [2] is 112% (inactive).
The corresponding values for `NC(=O)OCC(COC(N)=O)c1ccccc1` [felbamate] (10 µM) are -0.0125 and 99% (inactive).
The like results for `C[C@@H]1C/C=C/C=C/C=C/C=C/[C@H](O[C@@H]2O[C@H](C)[C@@H](O)[C@H](N)[C@@H]2O)C[C@@H]2O[C@](O)(C[C@@H](O)C[C@H]3O[C@@H]3/C=C/C(=O)O1)C[C@H](O)[C@H]2C(=O)O` [natamycin] (10 µM) were, in that order, 0.0781 and 108% (inactive).
The like results for `Oc1ccc(C2(c3ccccc3F)CCC(F)(F)CC2)cc1` (10 µM) were, in that order, 0.0902 and 93% (inactive).
`CC(=O)c1cc2c(o1)C(=O)c1ccccc1C2=O` [napabucasin] (0.833333 µM): the morphology score in assay [1] is 0.309. For the same molecule, in assay [2], the SARS-CoV-2 infection rate was 89% (inactive).
The like results for `CC(=O)c1ccc2c(c1)N(CCCN1CCN(CCO)CC1)c1ccccc1S2` [acetophenazine] (10 µM) were, in that order, 0.201 and 96.5% (inactive).
